Results as given in the supplement of paper PMC10338343.
± gives the standard deviation.

What was measured:
[1] = system: MILI (PIWIL2) piRISC loaded with L1MC piRNA (26 nt); experiment: pre-steady-state target cleavage rate (min^-1); guide: L1MC piRNA 5'p-UAACUAAAUACUAUGCAAGCUGUAGG; higher = faster piRNA-guided slicing of the target
Procedure, shortened: (§1)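 In Cleave-'n-Seq, a transcribed, DNA-blocked target RNA library (0.1 nM) was combined with 1 nM active affinity-purified piRISC bearing one synthetic guide, with or without 500 nM GTSF1 partner protein. Reactions ran in HEPES–potassium acetate buffer at 33 °C for 0–8 or 0–960 min. Uncleaved targets were sequenced and normalised to depth and to weakly complementary targets, three trials were pooled, and k3 was capped at 0.0001 min^-1. The pre-steady-state cleavage rate was obtained by fitting a burst-and-steady-state model.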

[2] = system: EfPiwi piRISC loaded with L1MC piRNA (26 nt); experiment: pre-steady-state target cleavage rate (min^-1); auxiliary factor: 500 nM Ephydatia muelleri Gtsf1; guide: L1MC piRNA 5'p-UAACUAAAUACUAUGCAAGCUGUAGG; MIWI and MILI are mouse PIWI proteins and EfPiwi is from a freshwater sponge; tags in brackets are library labels; higher = faster piRNA-guided slicing of the target
Procedure, shortened: as §1

[3] = auxiliary factor: 500 nM mouse GTSF1
[4] = auxiliary factor: none (no GTSF1)

Sequence | pre-steady-state target cleavage rate [1, 3] | pre-steady-state target cleavage rate [1, 4] | pre-steady-state target cleavage rate [2]
UCCUCUCUACAGCUUGCAUAGUAUUUAGUUA | 0.28 ± 0.022 | 0.00895 ± 0.0022 | 0.0164 ± 0.006
UCCUGGUAGAGCUUGCAUAGUAAUUAGUUA | 0.177 ± 0.021 | 0.00729 ± 0.0024 | 0.00406 ± 0.0024
UCCUGGUACAGGAUGCAUAGUAUUUAGUAA | 0.172 ± 0.021 | 0.00595 ± 0.002 | 0.00412 ± 0.002
UCCUGCUACACUUGCAUAGUAUUUAGUUA | 0.268 ± 0.021 | 0.00611 ± 0.0023 | 0.00903 ± 0.0027
UCCUCCUACACCUUGGAUAGUAUUUAGUUA | 0.182 ± 0.026 | 0.00508 ± 0.0023 | 0.00658 ± 0.0029
UCCUGGAUCAGCUUUCAUAGUAUUUAGUUA | 0.204 ± 0.018 | 0.0048 ± 0.0029 | 0.0103 ± 0.0032
UCCUGGUACAGCAUUGCAUAGUAUUUAGUUA | 0.257 ± 0.039 | 0.0159 ± 0.0049 | 0.0107 ± 0.004
UCCUGGAUCAGCUUGCAUAGUAUUUAGUUA [g2:g22:cont:t1A] | 0.267 ± 0.017 | 0.00864 ± 0.0019 | 0.0886 ± 0.017
UCCUGCUGCAGCUUGCAUAGUAUUUAGUUA | 0.331 ± 0.024 | 0.00762 ± 0.0024 | 0.0729 ± 0.016
UCCUCGUACAGCUUGCAUAGUAAUUAGUUA | 0.283 ± 0.017 | 0.00698 ± 0.0019 | 0.111 ± 0.033
UCCUGCAACAGCUUGCAUAGUAUUUAGUUA | 0.398 ± 0.028 | 0.0107 ± 0.0034 | 0.0741 ± 0.018
UCCUGGAUGAGACUUGCAUAGUAUUUAGUUA | 0.186 ± 0.021 | 0.00953 ± 0.0028 | 0.00434 ± 0.003
UCCUGGAUGAGCUUGCAAAGUAUUUAGUUA | 0.0794 ± 0.011 | 0.00483 ± 0.0028 | 0.0322 ± 0.0094
UCCUGGAUGUCCCUUGCAUAGUAUUUAGUUA | 0.116 ± 0.021 | 0.00815 ± 0.0024 | 0.00608 ± 0.0026
UCCUGGUACAGCUUGCAUAGUAUAAUGUUA | 0.175 ± 0.036 | 0.00565 ± 0.0032 | 0.00312 ± 0.0026
UCCUCCUACAGCUUGCAUAGUAUUUAUGUUA | 0.162 ± 0.023 | 0.00611 ± 0.0025 | 0.00546 ± 0.0027
UCCUGGUACAUGCUUGCAUAGUAUUUAGUUA | 0.131 ± 0.018 | 0.00627 ± 0.0036 | 0.0077 ± 0.0034
